This is a sample that favours compounds with a hit; in the whole collection about 1.2% have one here.
TSG101-PTAP inh: blocks PTAP/TSG101 interaction to inhibit HIV-1 budding; AID 493005; Potency, µM (highest dose often 115 µM), inactives show at the highest dose activity change, negative = inhibition, usual class: inhibitors; Fluorescence polarization, FITC-PTAP peptide / Tsg101 binding; 340,000 tested, under 10 active; Q99816; active = well fitted inhibition curve with a large enough effect in the main read-out, with a control signal flat, not every such curve was filed as active; inconclusive = small, poorly fitted or top-dose-only effect, or effect the other way, or a change in a side signal; inactive = no such curve, though single readings can be large or run the other way; note: potency is the fitted concentration of half-maximal effect; % of control where 0% means no effect
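Steps: Tsg101 binding domain dispensed (10 uM final), compounds pinned in DMSO, FITC-labeled PTAP-motif peptide added (50 nM final); after 20 min binding at room temperature, polarization measured.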
Tb PFK inh-1: inhibitors of T. brucei phosphofructokinase | T. brucei PFK, ADP-Glo luminescence | Potency, µM (doses to about 57.5 µM), without a hit: at the top dose activity, negative = inhibition, most hits filed as inhibitors | 330,000 compounds, 0.17% hits;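 note: potency is the fitted concentration of half-maximal effect; 0% = uninhibited 1x PFK enzyme wells and -100% = no-enzyme wells; nearly all actives have a fitted effect of over 60% in size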
Target sequence (O15648 whole entry, looked up): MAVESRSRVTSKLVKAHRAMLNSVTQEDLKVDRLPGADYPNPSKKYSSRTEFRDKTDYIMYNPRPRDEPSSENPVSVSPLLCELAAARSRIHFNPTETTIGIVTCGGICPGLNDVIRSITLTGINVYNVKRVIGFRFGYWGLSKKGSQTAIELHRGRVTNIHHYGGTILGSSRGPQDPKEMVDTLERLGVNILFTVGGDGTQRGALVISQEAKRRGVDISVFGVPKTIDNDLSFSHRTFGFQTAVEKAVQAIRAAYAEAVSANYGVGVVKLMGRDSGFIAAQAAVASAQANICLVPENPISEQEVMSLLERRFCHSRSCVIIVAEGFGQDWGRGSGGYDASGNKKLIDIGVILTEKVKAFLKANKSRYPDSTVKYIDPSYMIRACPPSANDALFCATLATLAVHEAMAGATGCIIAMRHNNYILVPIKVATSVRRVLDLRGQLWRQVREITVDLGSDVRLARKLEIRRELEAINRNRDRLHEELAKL
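PFK 1.25 nM, F6P 0.5 mM, ATP 0.1 mM, 0.1 M TEA pH 8.0, 5 mM MgCl2, 0.01% Tween20, 0.1% BSA; 45 min RT. ADP-Glo readout. qHTS titration up to 57 uM; curves fitted, compounds curve-classed.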
KCNH2 3.1 inh: blocks the human KCNH2 3.1 channel isoform; U2OS KCNH2 3.1, thallium flux FluxOr; stronger effect = lower value; activity change, % (tested at about 1.8 µM); 340,000 compounds, 0.95% hits; AID 720553;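 active = maximum activity change below -70%; inconclusive = maximum activity change from -70% to -50%; inactive = maximum activity change above -50%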;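 note: thallium influx rate constant from kinetic fluorescence after stimulation buffer; % is set by controls: 0 for no effect and ±100 for the full control effect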
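Kinetic fluorescence (2 min after stimulation buffer) measures Tl+ influx through KCNH2 3.1 expressed by viral transduction in U2OS cells; the rate constant is normalized against DMSO controls serving as positive and negative references.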
KCNH2 WT inh: blocks the wildtype human KCNH2 potassium channel; activity change, % at 1.84 µM; AID 720551; U2OS, BacMam KCNH2, thallium flux FluxOr; stronger effect = lower value; 340,000 compounds, 0.37% hits; Q12809;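 active = maximum activity change below -70%; inconclusive = maximum activity change between -70% and -50%; inactive = maximum activity change above -50%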; note: % is set by controls: 0 for no effect and ±100 for the full control effect
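U2OS cells transduced with wild-type KCNH2 virus are loaded with FluxOr dye for 45 min, and thallium flux is measured in kinetic reads before and after stimulation buffer. Rate constants are normalized to DMSO controls.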
Tb PFK KinaseGlo: orthogonal confirmation of T. brucei phosphofructokinase inhibitors; Tb PFK enzyme, ATP depletion, Kinase-Glo Plus luminescence; 1,100 compounds, 47% hits; Potency, µM (titrated, usually from 57.5 µM), for the others: top-dose inhibition; AID 504636; shares compounds with Tb PFK inh-1; calls by dose curve; note: potency is the fitted concentration of half-maximal effect; nearly all actives have a fitted effect of over 60% in size
Tb PFK inh-2: T. brucei PFK enzyme inhibition, hit validation; shares compounds with Tb PFK inh-1; purified T. brucei PFK, ADP-Glo luminescence, 45 min; Potency, µM (titrated, usually from 57.5 µM), inactives show at the top dose activity change, negative = inhibition, most hits filed as inhibitors; 1,100 compounds, 41% hits; AID 504637;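 note: potency is the fitted concentration of half-maximal effect; plate controls were full PFK enzyme control for no effect and no enzyme control for full effect; nearly all actives have a fitted effect of over 60% in size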
* marks the source's active call; other numbers are inactive results; u = inconclusive; x = no result shown. Unless noted, calls come from the whole dose curve; as a rule, active = well fitted inhibition curve with a large enough effect; inconclusive = small, poorly fitted or top-dose-only effect, or effect the other way; inactive = flat fitted curve, though single readings scatter.

SMILES	TSG101-PTAP inh	Tb PFK inh-1	KCNH2 3.1 inh	KCNH2 WT inh	Tb PFK KinaseGlo	Tb PFK inh-2
Cc1ccc(-c2cn3c(=S)[nH]nc3s2)cc1	-3%	u	19	-13	0.67µM*	u
CCN(CC)CCOC(=O)c1ccc(N/C=C(/C#N)c2nc(-c3ccc4c(c3)OCO4)cs2)cc1	21%	u	-6	-11	-30%	u
O=C(CSc1ccccc1)Nc1ccc(S(=O)(=O)Nc2ncccn2)cc1	-5%	u	10	-11	u	-13%
ON=C1c2ccccc2-c2ccccc21	-2%	u	10	-11	7%	6%
O=C1NC(=S)S/C1=C/c1ccc(N2CCOCC2)o1	u	27µM*	-4	12	12%	-14%
O=C(COC(=O)Cc1ccccc1)Nc1cc(S(=O)(=O)N2CCOCC2)ccc1N1CCCC1	7%	4%	6	19	x	x
O=C1N(c2ccc(Cl)c(Cl)c2)CN(Cc2ccccc2)CN1n1cnnc1	-6%	27µM*	-20	u	u	-16%
CC(C)n1c(/C=C/[C@H](O)C[C@H](O)CC(=O)O)c(-c2ccc(F)cc2)c2ccccc21	0%	u	10	-13	x	x
CCOC(=O)c1[nH]c(C)c(/C(O)=C2\C(=O)C(=O)N(CCCn3ccnc3)C2c2ccncc2)c1C (configuration not stated)	-2%	24µM*	-11	-5	12µM*	27µM*
O=C(C1CCN(S(=O)(=O)c2ccccc2)CC1)N1CCC2(CC1)OCCO2	-5%	-1%	-2	0	x	x
O=C(O)c1ccc(Cl)c(S(=O)(=O)Nc2cccc(C(=O)Nc3cccc(C(F)(F)F)c3)c2)c1	-4%	u	-5	0	u	u
COc1ccc(CN2C(=O)c3cccnc3C2O)cc1 (configuration not stated)	-10%	27µM*	-7	-12	u	u
COC(=O)C1=C(c2ccc(-c3ccccc3)c(F)c2)C[C@@H]2CC[C@H]1N2C(=O)N1CCc2cc(OC)c(OC)cc2C1	-5%	1%	-38	-2	x	x
O=C(CSc1n[nH]c(=O)n1C1CC1)Nc1ccc(F)c(Cl)c1	-2%	u	-14	1	u	u
Cc1c(C(=O)Nc2nc(-c3ccccn3)cs2)oc2ccccc12	-14%	u	30	2	19µM*	30µM*
COC(=O)C1=C(c2cccc(OC)c2OC)C[C@@H]2CC[C@H]1N2C(=O)N1CCC(C)CC1	-6%	x	30	10	x	x
C/C=C1\NC(=O)[C@@H](NC(=O)[C@H](CCc2ccc(O)cc2)NC(=O)[C@H](C)NC(=O)[C@H](O)CO)[C@@H](C)OC(=O)[C@H](C(C)C)NC(=O)[C@H](Cc2ccc(O)cc2)N(C)C(=O)[C@H](Cc2ccccc2)N2C(=O)C(CC[C@H]2O)NC1=O (some centres not stated)	-11%	0%	-5	-2	x	x
O=c1c2ccccc2[nH]c(=S)n1-c1ccc2c(c1)OCCO2	-2%	1%	9	-7	x	x
CCOC(=O)C1=C(N)Oc2c(c(=O)oc3ccccc23)C12C(=O)N(C)c1ccccc12 (configuration not stated)	-1%	3%	-6	3	x	x
CCN(CC)c1ccc(NC(=O)CSc2ccsc2[N+](=O)[O-])c(C)c1	-2%	u	11	13	u	-27%
COc1cc2cc3c(N)c(C(=O)Nc4sc(C)c(C)c4C#N)sc3nc2cc1OC	10%	u	-1	-5	0%	16%
C[C@@H]1O[C@@H](O[C@@H]2[C@@H](O)[C@H](OCCc3ccc(O)c(O)c3)O[C@H](CO)[C@H]2OC(=O)/C=C/c2ccc(O)c(O)c2)[C@H](O)[C@H](O)[C@H]1O	-6%	1.7µM*	-1	3	4.8µM*	4.8µM*
Cc1cc(OCCN2CC2)c2ccccc2n1	x	3%	x	x	x	x
CCCC(=O)c1ccc(CP(=O)(OCC)OCC)o1	-3%	4%	-12	4	x	x
C/C(=C\c1ccc(N(C)C)cc1)[N+](=O)[O-]	-9%	u	-34	0	-24%	u
SMILES	TSG101-PTAP inh	Tb PFK inh-1	KCNH2 3.1 inh	KCNH2 WT inh	Tb PFK KinaseGlo	Tb PFK inh-2
Cc1cc(C)c2c(=O)n(CC(=O)NC3CCCC3)sc2n1	-2%	6µM*	-1	-13	u	5.4µM*
COc1ccc(CN2CCN(Cc3ccccc3F)CC2)cc1	-1%	-4%	4	37	x	x
C=C[C@@H]1C2=CCOC(=O)C2=CO[C@H]1O[C@@H]1O[C@H](CO)[C@@H](O)[C@H](O)[C@H]1O	-2%	5%	15	14	x	x
COc1ccc(Nc2nc(C)cc(=O)[nH]2)cc1	-9%	12µM*	-1	-5	13µM*	24µM*
C[C@@H]1CN([C@@H](C)CO)C(=O)CCCn2nncc2CO[C@H]1CN(C)C(=O)Oc1cccc2ccccc12	x	x	8	5	x	x
O=C(CCN1CCOCC1)Nc1ccc(Br)cc1C(=O)c1ccccc1	-11%	3%	2	10	x	x
O=C1CCC/C(=N/NC(=O)c2cc(NS(=O)(=O)c3cccs3)cc(NS(=O)(=O)c3cccs3)c2)C1	4%	u	9	-5	21µM*	u
Cc1ccc(Cl)cc1N1CCN(CCN)CC1	4%	0%	-7	25	x	x
O=C(Nc1cc(S(=O)(=O)N2CCOCC2)ccc1N1CCCC1)c1ccc(Cl)cc1	-1%	u	-14	26	24µM*	u
Oc1ccc(C2=Nn3c(nnc3-c3ccco3)SC2)cc1O	1%	7.6µM*	-27	17	u	u
Nc1nc(SCCC(F)=C(F)F)n[nH]1	0%	3%	-9	-12	x	x
CC(=O)[C@H]1[C@H]([C@H](O)[C@H](O)CO)O[C@](O)(C(=O)O)C[C@@H]1O	-2%	1.7µM*	-3	-1	u	-16%
CS(=O)(=O)NN1C(=O)c2ccccc2NC1c1cc2ccccc2nc1Cl (configuration not stated)	-3%	21µM*	-2	-3	9.5µM*	24µM*
CN1CCc2cccc3c2[C@H]1Cc1ccc(O)c(O)c1-3	1%	1.9µM*	x	x	2.7µM*	6.7µM*
COC(=O)C1=C(c2ccc(Cl)c(C(F)(F)F)c2)C[C@@H]2CC[C@H]1N2C(=O)NCc1ccco1	x	0%	x	x	x	x

Screens: PubChem, National Center for Advancing Translational Sciences (NCATS)
